# Source: PubChem BioAssay AID504375 (National Center for Advancing Translational Sciences (NCATS), 2011)
# The campaign covered roughly 1,600 compounds. About 25 (2%) were called active. About 7% were inconclusive and are not listed. Only a selection was taken, and actives are over-represented in it overall. A number with no mark means an inactive call. Calls follow the shape of the dose curve; as a rule, active = well fitted inhibition curve with a large enough effect; inconclusive = small, poorly fitted or top-dose-only effect, or effect the other way; inactive = no such curve, though single readings can be large or run the other way.
# Molecular target: Runt-related transcription factor 1 (Homo sapiens) + Core-binding factor subunit beta (Homo sapiens) (UniProt Q01196+Q13951)
# Experiment: qHTS Assay for Compounds Blocking the Interaction Between CBF-beta and RUNX1 for the Treatment of Acute Myeloid Leukemia: Hit Validation with Orthogonal Assay
# Settings: CBFbeta-RUNX1 binding orthogonal assay, biochemical; series mostly up to 41 µM; activity change, negative = inhibition: at the top concentration
# Source text: NIH Chemical Genomics Center [NCGC]
# NIH Molecular Libraries Probe Production centers Network [MLPCN]
# Assay Submitter (PI): Paul Liu
# Core Binding Factor (CBF) abnormalities are associated with 20-25% of all acute myeloid leukemias (AML), of which 5-10% are further sub classified as acute myelomonocytic leukemia with eosinophilia, also known as M4Eo in the FAB classification scheme. This subtype of leukemia is usually associated with chromosome 16 inversion (p13:q22). Chromosome 16 inversion results in formation of the fusion oncogene CBFB-MYH11, which encodes the fusion protein CBF-beta-SMMHC.
# It has been hypothesized that the interference of CBF-beta and RUNX1 binding could have therapeutic implications for patients with CBF mediated leukemias. We developed a CBF-beta and RUNX1 binding assay in AlphaScreenTM format and optimized it for high throughput screening to search for inhibitors. The goal of this project is to screen MLPCN's compound collection (MLSMR) for identifying the inhibitors of the interaction between CBF-beta and RUNX1 proteins as research probes. If these probes work well in the animal models, the ultimate goal of this project is to development a new drug treatment for this disease.
# This assay can not be used to assess how apparent inhibitors interfere with protein binding, and whether inhibitors specifically bind to either protein. Disruption of this protein-protein interaction, through any mechanism, is the intended target activity.
# The present data set was run to confirm the activity of hits from the primary screen using an orthogonal assay technology for measuring protein-protein interaction disruption.
# A TR-FRET (time resolved fluorescence resonance energy transfer) assay was performed using the same assay buffer, protein concentrations and incubation times as described previously in the AlphaScreen assay, except that terbium (Tb+) labeled anti-his-antibody and XL665 linked streptavidin were used to capture the binding signal. The Tb+ labeled anti-his-antibody captures His(6)-CBF and XL665 linked streptavidin binds to biotin-RUNX1. The binding of RUNX1 to CBFbrings Tb+ and XL665 to proximity resulting in a TR-FRET signal. Briefly, in a white 384-well plate, 10 µl/well of mixture of biotin-RUNX1 and His(6)-CBFwere incubated with 10 µl/well buffer (positive control) or 10 µl/well compounds (negative control) for 20 min followed by an addition of 10 µl/well of Tb+ labeled anti-his(6)-antibody and XL665 linked streptavidin. After 90 min of incubation in the dark, the assay plate was measured in the Envision plate reader using TR-FRET detection mode. For the 1536-well plate format, 3 µl/well mixture of biotin-RUNX1 and His(6)-CBF (30 nM per protein) was incubated with 23 nl/well compound (dissolved in 100% DMSO) or the equivalent DMSO concentration (positive control) for 30 min followed by the addition of 1 µl/well of 0.44 ng Tb+ labeled anti-his(6)-antibody and 5 nM streptavodin-XL665. After 90 min of incubation, the assay plate was measured in the Envision plate reader.
# The TR-FRET assay for detecting interaction between HIV-I Tat and […] was similarly performed with the recombinant full-length HIV-I Tat CLADE B and HIV-I Tat Biotin conjugated proteins supplied by Diatheva (Fano, Italy). Briefly, the His-CBF and Biotin-RUNX1 complex at a working concentration of 83.3 nM per protein were pre-incubated in assay buffer for 10 minutes on ice. Then HIV-I Tat or unlabeled CBF were added to reach final concentrations (Supplementary Figure 4b) and incubated for 5 minutes. Finally anti-His antibody and streptavidin-XL665 at a final concentration of 2.2 ng and 5 nM, respectively, were added to the plate, which was incubated for 1 hr prior to reading on the PerkinElmer Envision plate reader.
# Keywords: MLSMR, MLPCN, NIH Roadmap, qHTS, NCGC, Core binding factor, CBF, CBF-beta, Acute myeloid leukemia
# % is scaled to controls: 0 for no effect and ±100 for the full control effect; potency is read from the fitted curve at half-maximal effect.
# Sequence of Runt-related transcription factor 1 (Homo sapiens) + Core-binding factor subunit beta (Homo sapiens) (Q01196 whole entry, looked up): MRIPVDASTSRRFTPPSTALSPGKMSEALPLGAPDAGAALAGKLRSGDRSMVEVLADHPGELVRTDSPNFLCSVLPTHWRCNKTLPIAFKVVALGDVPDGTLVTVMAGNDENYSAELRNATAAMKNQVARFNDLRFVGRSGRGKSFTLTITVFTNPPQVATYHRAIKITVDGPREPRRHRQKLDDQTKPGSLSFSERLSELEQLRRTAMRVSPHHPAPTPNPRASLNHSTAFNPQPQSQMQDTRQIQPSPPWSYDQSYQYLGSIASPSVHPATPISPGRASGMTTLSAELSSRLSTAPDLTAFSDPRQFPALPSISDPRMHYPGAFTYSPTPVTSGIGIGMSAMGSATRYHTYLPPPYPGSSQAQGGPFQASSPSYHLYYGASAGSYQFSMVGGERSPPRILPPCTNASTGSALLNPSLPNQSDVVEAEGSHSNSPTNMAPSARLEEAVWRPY
# Sequence of Runt-related transcription factor 1 (Homo sapiens) + Core-binding factor subunit beta (Homo sapiens) (Q13951 whole entry, looked up): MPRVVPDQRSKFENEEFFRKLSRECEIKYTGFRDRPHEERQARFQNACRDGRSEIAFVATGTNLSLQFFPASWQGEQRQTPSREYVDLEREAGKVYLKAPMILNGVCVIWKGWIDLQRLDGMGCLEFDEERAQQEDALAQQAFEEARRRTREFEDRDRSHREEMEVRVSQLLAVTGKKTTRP
Structure (SMILES),"activity change, negative = inhibition",Potency
COc1ccc2nc(-c3ccc(Cl)cc3)cc(C(=O)O)c2c1,34.7%,
NS(=O)(=O)c1ccc(N/N=C/c2ccc(C(=O)O)cc2)c([N+](=O)[O-])c1,94.8%,
CCCNC(=S)Nc1ccccc1,1.82%,
CCOC(=O)c1cnc2c(F)ccc(F)c2c1Sc1ccccc1,8.39%,
O=C(Nc1ccc(Cl)cc1)NC1CCCCNC1=O (stereo not given),2.89%,
C/C(Cc1ccccc1)=N\NC(=O)CNC(=O)c1ccc(Cl)cc1Cl,-5.63%,
CC(C)(C)OC(=O)N1CCCN(C(=O)Nc2ccc(C(F)(F)F)cc2)CC1,9.91%,
CCN(CC)S(=O)(=O)c1cccc(NC2=NCCCCC2)c1,-3.88%,
Cc1nn(-c2ccccc2)nc1C(=O)NNC(=O)c1cccc2ccccc12,22.3%,
CC(=O)Nc1ccc(Nc2cc(C(C)C)nc3c(-c4ccccc4)c(C)nn23)cc1,9.96%,
Cc1ccc(Cl)cc1NC(=S)NN,-11.4%,
CC(C)(C)NC(=O)c1cccc2c1C(=O)c1ccccc1-2,19.1%,
S=c1[nH]nc(-c2cccs2)n1C1CCCCC1,-14.4%,
COc1cc(NCc2ccccc2O)c2ncccc2c1,9.87%,
COc1ccccc1OCc1ccc(C(=O)NN)o1,0.502%,
Cc1c2c(c(O)c3c(O)cccc13)C(=O)O[C@H]2C1C(N(C)C)C(O)=C(C(N)=O)C(=O)[C@H]1O (stereo not given in full),,2240 nM (active)
O=C(O)C1CC(c2ccccc2)=Nc2ccccc2S1 (stereo not given),-10.5%,
CC(C)(C)c1ccc(C(=O)Nc2ccc(S(N)(=O)=O)cc2)cc1,-14.1%,
S=c1[nH]nc([C@@H]2C[C@H]2c2ccccc2)n1-c1ccccc1Cl,-7.38%,
COc1cc(/C=N\NC(=O)CNC(=O)C(c2ccccc2)c2ccccc2)ccc1O,11.9%,
Cc1nc([N+](=O)[O-])cn1CC(O)c1ccccc1 (stereo not given),20.8%,
COC(=O)[C@@H](NC(=O)NC1CCCCC1C)C(C)C (stereo not given in full),4.32%,
CCOc1ccc(/C(C)=N/NC(=O)Cn2nc([N+](=O)[O-])cc2C)cc1,2.61%,
Cc1ccc(Cl)cc1NC(=S)N(CCN(C)C)C(C)c1ccccn1 (stereo not given),,1220 nM (active)
Nc1nc(NCc2ccco2)nc(NCCO)c1[N+](=O)[O-],6.69%,
CN(C)C(=S)Nc1ccc(Cl)cc1,-10.5%,
O=C(/C=C/c1cn(CC(O)CN2CCCCC2)c2ccccc12)c1ccccc1 (stereo not given),7.34%,
Cc1ccc(OCC(=O)N(Cc2ccc(N(C)C)cc2)C2CCS(=O)(=O)C2)cc1C (stereo not given),10.2%,

Structure (SMILES),"activity change, negative = inhibition",Potency
C/C(=N\NC(=O)Cn1nc(C)cc1C)c1ccc([N+](=O)[O-])cc1,53.1%,
Cc1cc(C)c2c(N)c(-c3nnc(SCc4ccc(Cl)cc4)n3C)sc2n1,-7.93%,
CCCCC(=O)Nc1ccc(NC(=S)NC(=O)c2ccco2)cc1OC,-1.9%,
N[C@H](Cc1ccc(O)c(O)c1)C(=O)O,,7080 nM (active)
CCN1C/C(=C/c2cccs2)c2nc3ccccc3c(C(=O)O)c2C1,30.8%,
Cc1nc(C)c(-c2ccn(C(=O)NC(C)C)n2)s1,-3.96%,
Cc1nn2c(NCCN(C)C)c3c(nc2c1-c1ccccc1)CCCC3,-6.26%,
O=C(NC(=S)Nc1ccccc1N1CCCC1)c1ccco1,3.85%,
Clc1nc(Cl)nc(-c2cn(-c3ccccc3)c3ccccc23)n1,-21.3%,
COc1ccc(OS(=O)(=O)c2c(C)noc2C)cc1,14.1%,
CN(C)c1cccc(N(C)C)c1CNC(=O)C(C)(C)C,1.48%,
c1ccc(-c2ccc(C3=Nn4c(nnc4-c4cccs4)SC3)cc2)cc1,2.54%,
Nc1ccc(Oc2ccccc2F)nc1,4.8%,
CC(C)(C)c1ccc(C(=O)Cn2nc(C(=O)O)c3ccccc3c2=O)cc1,3.83%,
O=C(N/N=C/C(Br)=C/c1ccccc1)C(O)c1ccccc1 (stereo not given),8.96%,
Cc1nn(Cc2ccccc2)c(C)c1/C=N/NC(=O)c1ccncc1,2.97%,
CC(=O)COc1nc2c(c(-c3ccco3)c1C#N)CCc1ccccc1-2,8.75%,
CC1CCC2(CC1)NC(=S)N(C(C)(C)C)N2 (stereo not given),-0.587%,
O=C(O)C[C@@H]1C(=O)O[C@@H]2C(COC(=O)c3cc(O)c(O)c(O)c3)O[C@@H](OC(=O)c3cc(O)c(O)c(O)c3)[C@@H](OC(=O)c3cc(O)c(O)c4c3[C@H]1[C@H](O)C(=O)O4)[C@H]2OC(=O)c1cc(O)c(O)c(O)c1 (stereo not given in full),,89.1 nM (active)
O=C(/C=C/c1cn(CC(O)CN2CCOCC2)c2ccccc12)c1cccs1 (stereo not given),4.2%,
C/C(=N\NC(=O)c1cc(-c2cccc([N+](=O)[O-])c2)n[nH]1)c1ccc(F)cc1,24.3%,
NCCc1ccc(O)c(O)c1,-0.396% [at 82.4 µM],
O=C(O)CSCC(=O)N1CCCN(c2nc3ccc(Cl)cc3s2)CC1,-5.09%,
COc1ccc(NS(=O)(=O)c2ccc(Cl)s2)cn1,7.73%,
Cc1[nH]c(=O)[nH]c1C(=O)CCCCC(=O)OCC(=O)Nc1ccccn1,,44.7 nM (active)
Nc1c(Cl)ncnc1NCC(O)CO (stereo not given),-0.893%,
CN1c2ccccc2C(=O)/C(=C\Nc2ccc(F)cc2)S1(=O)=O,3.72%,
